# In PubChem BioAssay (Tox21):
# Several values for one entry are separate records, joined by “and”; a condition that tells them apart may be missing. Identical values can stand only once. Inconclusive results are not listed. Some compounds were tested as several samples or in several runs, with calls that do not always agree. Activity calls are given as the source filed them. Unless noted, calls follow the shape of the dose curve; as a rule, active = well fitted cell-killing curve with a large enough effect in the repeat runs; inconclusive = weak or mixed curves, or effect the other way; inactive = no such curve, though single readings can be large or run the other way.
# System: not listed separately
# Experiment: qHTS assay to identify small molecule agonists of the farnesoid-X-receptor (FXR) signaling pathway - cell viability counter screen (AID 743218); also: nearly all actives have a fitted effect of over 45% in size
# Details: FXR-bla HEK293T viability, CellTiter-Glo luminescence, 16 h; series mostly up to 62.6 µM; viability change, negative = cytotoxic: at the top concentration
# Method in brief: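 HEK 293T FXR-bla cells; 5 h pre-incubation, 16 h compound exposure at 37 C; LiveBLAzer substrate 2 h RT, then CellTiter-Glo 30 min RT, luminescence.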
# % is scaled to controls: 0 for no effect and ±100 for the full control effect; potency is read from the fitted curve at half-maximal effect.
Compound,Potency,"viability change, negative = cytotoxic"
CNCCC(Oc1ccc(C(F)(F)F)cc1)c1ccccc1 (stereo unspecified),21.6 µM (active),–
CCCCCC(=O)O[C@]1(C(C)=O)CC[C@H]2[C@@H]3CCC4=CC(=O)CC[C@]4(C)[C@H]3CC[C@@]21C,43.4 µM (active),–
CC(N)=O,–,23.1% [at 232 µM] (inactive)
COc1ccc(CCN2CCC(Nc3nc4ccccc4n3Cc3ccc(F)cc3)CC2)cc1,2.81 µM (active) and 23.7 µM (active),–
Nc1nc(=S)c2[nH]cnc2[nH]1,–,-1.84% (inactive)

# Biological target: Bile acid receptor (Homo sapiens) (UniProt Q96RI1)
# Experiment: qHTS assay to identify small molecule agonists of the farnesoid-X-receptor (FXR) signaling pathway (AID 743220; active = well fitted activation curve with a large enough effect in the signal ratio in the repeat runs, not every such curve was filed as active; the % refers to the signal ratio)
# Details: HEK293T FXR-UAS-bla, beta-lactamase FRET ratio, 16 h; series mostly up to 62.6 µM; activation: at the top concentration
# Method in brief: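 Beta-lactamase reporter under UAS control in GeneBLAzer FXR HEK 293T cells (5000/well) measured with LiveBLAzer FRET substrate after 2 h at room temperature. Compound exposure lasted 16 h at 37C.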
# Chain of Bile acid receptor (Homo sapiens) (Q96RI1 whole entry, looked up): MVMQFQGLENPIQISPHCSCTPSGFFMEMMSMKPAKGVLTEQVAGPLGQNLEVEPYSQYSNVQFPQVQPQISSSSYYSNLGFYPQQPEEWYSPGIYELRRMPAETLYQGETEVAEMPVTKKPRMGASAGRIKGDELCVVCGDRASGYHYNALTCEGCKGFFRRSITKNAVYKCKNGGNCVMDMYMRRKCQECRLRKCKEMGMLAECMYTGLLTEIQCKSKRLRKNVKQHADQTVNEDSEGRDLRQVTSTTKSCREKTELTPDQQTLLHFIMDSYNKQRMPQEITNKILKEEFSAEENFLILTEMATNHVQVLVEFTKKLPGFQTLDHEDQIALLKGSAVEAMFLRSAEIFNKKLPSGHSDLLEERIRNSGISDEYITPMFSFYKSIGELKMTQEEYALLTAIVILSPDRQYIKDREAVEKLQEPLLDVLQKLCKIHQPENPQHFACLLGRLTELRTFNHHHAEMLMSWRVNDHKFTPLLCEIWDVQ
Compound,activation,Potency
Oc1c(Cl)cc(Cl)c(Cl)c1Cc1c(O)c(Cl)cc(Cl)c1Cl,-0.474% (inactive),–
N[C@@H]1CONC1=O,0.626% (inactive),–
Nc1ccc(O)cc1,–,20.3 µM (active) and inactive
O=C(O)Cn1cnnn1,2.87% (inactive),–
Oc1c(Cl)cc(Cl)cc1Sc1cc(Cl)cc(Cl)c1O,–,inactive
COc1ccc(CCN2CCC(Nc3nc4ccccc4n3Cc3ccc(F)cc3)CC2)cc1,-1.3% (inactive),–
